Compounds without any hit were thinned out: in the full panel of roughly 83,000, 20% have a hit.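 Step 1: grow cells in 96-well plates. Step 2: add test compound at a single concentration. Step 3: incubate 48 h. Step 4: record percent growth.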 Values without a mark were called inactive. The source made the active and inactive calls. The calls were made as follows: active = growth percent below 10; inactive = the rest.

Holding throughout (test): NCI-60 one-dose screen, 48 h (100 = growth as untreated, 0 = no growth, -100 = all killed)
Details in all cases: 10 µM unless noted

In assay [1] the test system is DU-145 prostate.
For assay [2], the system named is K-562 leukemia.
The subject of assay [3] is MALME-3M melanoma.
Assay [4] has as its system MDA-MB-231 breast.
Assay [5] deals with RXF 393 renal.
Assay [6] has as its system SF-268 CNS.
Assay [7] deals with SF-295 CNS.
For assay [8], the system named is SF-539 CNS.
The test system of assay [9] is UACC-257 melanoma.
The test system of assay [10] is M14 melanoma.
Assay [11] concerns HCT-15 colon.
The subject of assay [12] is HT29 colon.
The test system of assay [13] is SNB-75 CNS.
Assay [14] has as its system SNB-19 CNS.
In assay [15] the test system is U251 CNS.
The test system of assay [16] is PC-3 prostate.
The subject of assay [17] is SK-MEL-5 melanoma.
Assay [18] relates to UACC-62 melanoma.
The test system of assay [19] is LOX IMVI melanoma.
The test system of assay [20] is SK-MEL-28 melanoma.

Turning to `CCN(CC)CCCC(C)NCc1ccccc1` (stereo not given), the growth in assay [1] is 97.8%; in assay [2] it was 118%; in assay [3], 91.1%; in assay [4], 105%; in assay [5], 135%; in assay [6], 100%. Moreover, the growth is 101% in assay [7]; 102% in assay [8]; 102% in assay [9]; 91.4% in [10]; 101% in [11]; 83.4% in assay [12]. The growth in assay [13] was 99.8%; in assay [14], 101%; in assay [15] it was 99.2%; in assay [16], 91.2%; in [17], 108%; in assay [18], 97.5%. The growth in [19] was 100%; in [20], 102%.
On to `O=S(=O)(NCCNc1cc(-c2c(-c3cccc(O)c3)nc3sccn23)ccn1)c1ccc(Br)cc1`, for which the growth in assay [1] was 57.9%; in assay [2], 34.5%; in assay [3], 78.8%; in assay [4] it was 72.8%; in assay [5], 60%; in assay [6], 41.3%. Besides, the growth was 69% in [7]; 75.2% in assay [8]; 89.1% in assay [9]; 60.8% in [10]; 44.8% in assay [11]; 51% in assay [12]. In addition, the growth was 26.3% in assay [13]; 66.1% in [14]; 64.6% in assay [15]; 49.8% in [16]; 25.2% in assay [17]; 56.8% in assay [18]. Further, the growth in assay [19] is 61.6%; in assay [20], 84.9%.
For `Nc1nc(Nc2ccc(Cl)cc2)nn1S(=O)(=O)c1ccc(-c2ccc(F)cc2)cc1`, the growth in assay [1] was 88.7%; in assay [2] it was 83.5%; in assay [3], 113%; in assay [4], 87.8%; in [5], 92.3%; in assay [6] it was 76.3%. Moreover, the growth in assay [7] was 99.1%; in [8], 94%; in assay [9], 107%; in assay [10], 89.8%; in assay [11], 77.4%; in assay [12], 80%. Besides, the growth was 79% in assay [13]; 88.8% in [14]; 88.8% in [15]; 67.4% in [16]; 98.7% in assay [17]; 72.5% in [18]. In addition, the growth in assay [19] was 83.6%; in assay [20], 94.5%.
As to `Cc1cc(C(c2ccccc2)c2ccccc2)ccc1NS(=O)(=O)c1ccccc1`, the growth in [1] was 102%; in assay [2], 65.1%; in assay [3], 130%; in assay [4], 88.5%; in [5], 102%; in assay [6], 85.9%. The growth in assay [7] is 109%; in [8], 98.4%; in assay [9], 118%; in assay [10], 108%; in [11], 96.3%; in [12], 89.3%. In addition, the growth was 95.4% in assay [13]; 101% in assay [14]; 94.6% in [15]; 83.6% in assay [16]; 94.8% in [17]; 85.2% in assay [18]. The results for the growth in [19] and in assay [20] were 87.7% and 112%, respectively.
As for `COc1ccc(/C=C(\C#N)n2nnc3ccccc32)cc1`, the growth in assay [1] was -5.07% (active); in assay [2] it was 15%; in assay [3] it was 44.1%; in assay [4] it was -14.5% (active); in [5], -39.3% (active); in assay [6], 21.3%. The growth is -3.98% (active) in assay [7]; -46.4% (active) in assay [8]; 77.5% in assay [9]; -11% (active) in assay [10]; 8.56% (active) in assay [11]; 11% in assay [12]. Moreover, the growth in [13] was -31.7% (active); in [14], 23%; in assay [15], 17.6%; in assay [16], 15.8%; in assay [17] it was 6.7% (active); in assay [18] it was 21.4%. Besides, the growth was 2.08% (active) in assay [19] and 36.2% in assay [20].
As to `CCn1c(Sc2nnc(Nc3ccccc3)s2)nc2c1c(=O)n(C)c(=O)n2C`, the growth was 113% in assay [1]; 114% in assay [2]; 94.9% in [3]; 97.8% in assay [4]; 91.4% in assay [5]; 103% in assay [6]. The growth in [7] is 91.9%; in assay [8] it was 96.2%; in [9], 97.4%; in assay [10], 104%; in assay [11], 97.6%; in assay [12] it was 137%. The growth in assay [13] was 101%; in [14], 95%; in assay [15], 103%; in [16], 100%; in [17] it was 99.2%; in assay [18], 90.2%. For the same compound, the growth was 95.9% in assay [19] and 93% in assay [20].
Regarding `CN(C)c1ccc2cc(-c3ccccc3F)c(N)nc2c1`, the growth is 17.1% in [1]; 13.5% in [2]; -22.1% (active) in [3]; 64.7% in assay [4]; 19.1% in assay [5]; 45.1% in assay [6]. In addition, the growth in assay [7] was 0.224% (active); in assay [8] it was -16.4% (active); in assay [9], 45.7%; in assay [10] it was 10.5%; in [11], 37.4%; in [12], 1.79% (active). For the same compound, the growth in [13] is 11.3%; in assay [14] it was 55.1%; in [15] it was 16.8%; in assay [16], 31.6%; in [17], -18.8% (active); in assay [18] it was 40.2%. For the same compound, the values for the growth in assay [19] and in assay [20] were 33.4% and 58%, respectively.

(Values after PubChem BioAssay (NCI).)
